The results in this text go back to the supplement of paper PMC8007513.

The test concerns Trichoderma virens ATCC 9645. The test can be described thus: growth yield (OD600) relative to untreated control; higher = less growth inhibition. As to conditions: compound concentration: 100 uM. The method, boiled down: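 Spores of Trichoderma virens ATCC 9645, taken from potato dextrose agar plates grown for 7 days, were suspended at 15,000 spores ml^−1 in potato dextrose broth. In 96-well plates, 100 μl aliquots held library compounds at 100 μM final, either alone or together with a biocide at 200 ng ml^−1, and were grown at 30 °C. A BioTek EL800 read OD600 at 40 h and 72 h. Growth values are given relative to the control lacking both agents and are means of duplicate screens.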

Structures can show the parent of a compound that is named as a salt. ± gives the standard error. Hit rate of the full screen: of about 1,300 compounds, about 75 (6%) showed an effect of 50% or more. The entries come from a sample that favours strong results as a whole.

Regarding `COc1ncnc(NS(=O)(=O)c2ccc(N)cc2)c1OC` [Sulfadoxine], the growth yield reads like this: (40 h) 91 ± 9.4%; (72 h) 101 ± 2.6%.
Taken in the same sequence, the figures for `C=CCOC(Cn1ccnc1)c1ccc(Cl)cc1Cl` (stereo not drawn) [Enilconazole] were 3.49% and 3.04 ± 0.32%.
For `CCn1cc(C(=O)O)c(=O)c2cnc(N3CCNCC3)nc21` [Pipemidic acid] the same measures were 94.4 ± 3.5% and 92.7%.
With `CCOC(=O)c1ccc(OC(=O)CCCCCNC(=N)N)cc1` [Gabexate mesilate], the growth yield runs as follows: (40 h) 76.6 ± 4.5%; (72 h) 76 ± 3.7%.
For `CCCCC(CC)CNC(=N)NC(=N)NCCCCCCNC(=N)NC(=N)NCC(CC)CCCC` (centres undefined) [Alexidine dihydrochloride] the same measures were 1.91 ± 0.32% and 1.89 ± 0.63%.
`CN(C)CCCSC(=N)N` [Dimaprit dihydrochloride] showed a growth yield (40 h) of 102 ± 3.3% and a growth yield (72 h) of 99.5 ± 3.2%.
Taken in the same sequence, the figures for `c1ccc(-c2ccc(C(c3ccccc3)n3ccnc3)cc2)cc1` (stereo not drawn) [Bifonazole] were 2.86 ± 1.9% and 1.99 ± 0.94%.
As for `N[C@@H](C(=O)N[C@@H]1C(=O)N2C(C(=O)O)=C(Cl)CS[C@H]12)c1ccccc1` [Cefaclor hydrate], the growth yield was 96.1 ± 4.6% (40 h) and 96.9 ± 4.2% (72 h).
For the molecule `OC(CNCC(O)C1CCc2cc(F)ccc2O1)C1CCc2cc(F)ccc2O1` (centres undefined) [Nebivolol hydrochloride], the growth yield (40 h) stood at 95 ± 16% and the growth yield (72 h) was 114 ± 14%.
Taken in the same sequence, the figures for `Cc1noc(NS(=O)(=O)c2ccc(N)cc2)c1C` [Sulfisoxazole] were 87.4% and 96.2 ± 1.8%.
As to `NC(Cc1cc(I)c(Oc2cc(I)c(O)c(I)c2)c(I)c1)C(=O)O` (stereo not drawn) [Thyroxine (L)], the growth yield stood at 98 ± 2.1% (40 h) and 94.5 ± 3.9% (72 h).
Taken in the same sequence, the figures for `Cc1c(N(C)CS(=O)(=O)O)c(=O)n(-c2ccccc2)n1C` [Dipyrone] were 91.7 ± 4.6% and 85.68 ± 0.73%.
Taken in the same sequence, the figures for `CO/N=C(\C(=O)N[C@@H]1C(=O)N2C(C(=O)OC(C)OC(C)=O)=C(COC(N)=O)CS[C@H]12)c1ccco1` (some centres undefined) [Cefuroxime axetil] were 97.05 ± 0.16% and 96.5 ± 1.7%.
Taken in the same sequence, the figures for `O=C(O)c1cn(-c2ccc(F)cc2)c2cc(N3CCNCC3)c(F)cc2c1=O` [Sarafloxacin] were 101 ± 4.1% and 97 ± 2.4%.
As to `Cc1cc(C(C)(C)CC(C)(C)C)ccc1OCCOCC[N+](C)(C)Cc1ccccc1` [Methyl benzethonium chloride], the growth yield runs as follows: (40 h) 1.43 ± 0.79%; (72 h) 0.944 ± 0.52%.
For `CCOC(=O)/C=C(C)/C=C/C=C(C)/C=C/c1c(C)cc(OC)c(C)c1C` [Etretinate] the same measures were 110 ± 6.3% and 107 ± 5.5%.
For `CN[C@@H]1[C@H](O[C@H]2[C@H](O[C@H]3[C@H](O)[C@@H](O)[C@H](NC(=N)N)[C@@H](O)[C@@H]3NC(=N)N)O[C@@H](C)[C@]2(O)CO)O[C@@H](CO)[C@H](O)[C@H]1O` [Dihydrostreptomycin sulfate] the same measures were 96.9% and 98%.
Consider `CC(COc1ccccc1)NC(C)C(O)c1ccc(O)cc1` (stereo not drawn) [Isoxsuprine hydrochloride], for which the growth yield reads like this: (40 h) 101 ± 1.1%; (72 h) 98.6 ± 2.3%.
Taken in the same sequence, the figures for `CN1CCCN=C1/C=C/c1cccc(O)c1` [Oxantel pamoate] were 93.4 ± 0.64% and 99.8 ± 1.1%.
For `CC[C@H](C)C(=O)O[C@H]1C[C@@H](C)C=C2C=C[C@H](C)[C@H](CC[C@@H]3C[C@@H](O)CC(=O)O3)[C@H]21` [Lovastatin] the same measures were 94.8 ± 5.2% and 94.5 ± 3.2%.
With `Clc1ccc(CSC(Cn2ccnc2)c2ccc(Cl)cc2Cl)cc1` (centres undefined) [Sulconazole nitrate], the growth yield (40 h) is 2.22 ± 0.64% and the growth yield (72 h) turned out to be 1.78 ± 0.52%.
Taken in the same sequence, the figures for `NC(=O)c1cc[n+](CC2=C(C(=O)[O-])N3C(=O)[C@@H](NC(=O)[C@@H](c4ccccc4)S(=O)(=O)O)[C@H]3SC2)cc1` [Cefsulodin sodium salt] were 95 ± 4.8% and 99.3 ± 3.2%.
For `Cc1cc(=O)oc2cc(O)ccc12` [Hymecromone] the same measures were 101 ± 0.32% and 97.01 ± 0.94%.
Taken in the same sequence, the figures for `Cc1ccccc1OCC(O)CO` (stereo not drawn) [Mephenesin] were 98 ± 3.3% and 99.5 ± 3.5%.
In turn, `C#CCN(C)Cc1ccccc1` [Pargyline hydrochloride] displayed a growth yield (40 h) of 105 ± 2.1% and a growth yield (72 h) of 107 ± 2.9%.
As to `Nc1nc(=O)c2nc(CNc3ccc(C(=O)N[C@@H](CCC(=O)O)C(=O)O)cc3)cnc2[nH]1` [Folic acid], the growth yield runs as follows: (40 h) 102 ± 1.4%; (72 h) 104.7 ± 0.42%.
Taken in the same sequence, the figures for `C/C(=C(\CCOP(=O)(O)O)SC(=O)c1ccccc1)N(C=O)Cc1cnc(C)nc1N` [Benfotiamine] were 99.75 ± 0.64% and 96.38 ± 0.1%.
For `Cc1cnc(C(=O)NCCc2ccc(S(=O)(=O)NC(=O)NC3CCCCC3)cc2)cn1` [Glipizide] the same measures were 103.7 ± 0.48% and 104.3 ± 0.52%.
With `CC(=O)Oc1cc(C(F)(F)F)ccc1C(=O)O` [Triflusal], the growth yield (40 h) was determined as 94.5 ± 2.4% and the growth yield (72 h) was determined as 91.77 ± 0.32%.
Taken in the same sequence, the figures for `CO[C@H]1C[C@H](O[C@H]2[C@H](C)[C@@H](O[C@@H]3O[C@H](C)C[C@H](N(C)C)[C@H]3OC(C)=O)[C@@H](C)C[C@@]3(CO3)C(=O)[C@H](C)[C@@H](OC(C)=O)[C@@H](C)[C@@H](C)OC(=O)[C@@H]2C)O[C@@H](C)[C@@H]1OC(C)=O` [Troleandomycin] were 100.5 ± 0.79% and 98.4 ± 1.3%.
For `N[C@H]1CONC1=O` [(S)-(-)-Cycloserine], the growth yield (40 h) turned out to be 104 ± 3.3% and the growth yield (72 h) amounted to 96.8 ± 3%.
Taken in the same sequence, the figures for `CN(C)C(=N)NC(=N)N` [Metformin hydrochloride] were 105 ± 7.2% and 103 ± 5.3%.
